Reference: PubChem BioAssay AID1159580 (chemical genetic matrix, 2015)
Values joined by “and” are separate entries in the source; they are usually repeats but may differ in a detail not shown here. Equal values may be shown once. The whole screen tested about 5,500 compounds, of which about 2,000 (36%) were called active. Another 18% or so got no clear call; they are omitted. No stated cut-off is given here; in the data, active means normalized growth mostly below about 0.91 (no sharp cut-off); inconclusive means no clear call, values can overlap the other calls; inactive means mostly above about 0.92. Some of the results follow.

Assay: chemical genetic growth profiling, strain panel (AID 1159580);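 further: tested at 20 µM; growth read once vehicle control cultures reached saturation at 30 °C; 1 = growth at the plate median or of vehicle wells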
Conditions: S. cerevisiae deletion strains, growth OD
[1] = locus YHR030C, strain SLT2, stronger effect = lower value
[2] = locus YHR079C, strain IRE1, stronger effect = lower value
[3] = locus YJL095W, strain BCK1, stronger effect = lower value
[4] = locus YJR066W, strain TOR1, stronger effect = lower value
[5] = locus YLR113W, strain HOG1, stronger effect = lower value
[6] = locus YNL183C, strain NPR1, stronger effect = lower value
[7] = locus YOR231W, strain MKK1, stronger effect = lower value
[8] = locus YPL256C, strain CLN2, stronger effect = lower value

Measured: normalized growth

NCCCCN
inactive: locus YAL013W, strain DEP1, stronger effect = lower value 1.02 | locus YAL040C, strain CLN3, stronger effect = lower value 1.07 | locus YBR021W, strain FUR4, stronger effect = lower value 1.02 | locus YBR229C, strain ROT2, stronger effect = lower value 1 | locus YCL029C, strain bik1, stronger effect = lower value 0.99 | locus YCL061C, strain MRC1 (second series), stronger effect = lower value 0.999 | locus YDL035C, strain GPR1, stronger effect = lower value 1.04 | locus YDL074C, strain BRE1, stronger effect = lower value 1.01 | locus YDL101C, strain DUN1, stronger effect = lower value 1.01 | locus YDL185W, strain tfp1, stronger effect = lower value 1.02 | locus YDL192W, strain arf1, stronger effect = lower value 1.01 | locus YDR101C, strain arx1, stronger effect = lower value 0.971 | locus YDR150W, strain NUM1, stronger effect = lower value 1.01 | locus YDR162C, strain NBP2, stronger effect = lower value 1.04 | locus YDR318W, strain mcm21, stronger effect = lower value 1.01 | locus YDR363W, strain ESC2, stronger effect = lower value 1.03 | locus YDR388W, stronger effect = lower value 1.01 | locus YDR502C, strain sam2, stronger effect = lower value 0.994 | locus YEL061C, strain CIN8, stronger effect = lower value 1.01 | locus YER002W, strain NOP16, stronger effect = lower value 1 | locus YER110C, stronger effect = lower value 1.01 | locus YER155C, strain BEM2, stronger effect = lower value 1.01 | locus YER167W, strain BCK2, stronger effect = lower value 1.02 | locus YGL078C, strain dbp3, stronger effect = lower value 0.995 | locus YGL086W, strain mad1, stronger effect = lower value 0.985 | locus YGL248W, strain PDE1, stronger effect = lower value 1 | locus YGR078C, strain PAC10, stronger effect = lower value 0.999 | locus YGR135W, strain pre9, stronger effect = lower value 1.06 | locus YGR229C, strain SMI1, stronger effect = lower value 1.02 and 1.01 | locus YGR252W, strain gcn5, stronger effect = lower value 1.04 | [1] 1 and 0.949 | locus YHR079C, strain IRE1 (second series), stronger effect = lower value 1 | [2] 0.969 | locus YHR094C, strain hxt1, stronger effect = lower value 1.01 | locus YHR129C, strain ARP1, stronger effect = lower value 1.01 | locus YHR200W, strain rpn10, stronger effect = lower value 1 | locus YIL066C, strain RNR3, stronger effect = lower value 1.01 | locus YIL073C, strain SPO22, stronger effect = lower value 1.11 | locus YIL125W, strain kgd1, stronger effect = lower value 0.997 | locus YIR030C, strain dcg1, stronger effect = lower value 0.999 | [3] 1.01 and 0.994 | locus YJL134W, strain LCB3, stronger effect = lower value 1.01 | locus YJL168C, strain set2, stronger effect = lower value 1.01 | locus YJL187C, strain SWE1 (second series), stronger effect = lower value 1.01 | locus YJR043C, strain POL32, stronger effect = lower value 1 | [4] 0.93 | locus YJR075W, strain HOC1, stronger effect = lower value 1.01 | locus YKL009W, strain mrt4, stronger effect = lower value 0.99 | locus YKL068W, stronger effect = lower value 0.999 | locus YKL085W, strain MDH1 (second series), stronger effect = lower value 1 | locus YKL085W, strain MDH1, stronger effect = lower value 1 | locus YKL190W, strain CNB1, stronger effect = lower value 0.999 | locus YKR001C, strain vps1, stronger effect = lower value 1 | locus YLR039C, strain RIC1, stronger effect = lower value 1.05 | locus YLR058C, strain SHM2, stronger effect = lower value 1.01 | locus YLR102C, strain apc9, stronger effect = lower value 1 | [5] 1.01 | locus YLR262C, strain YPT6, stronger effect = lower value 1.06 | locus YLR268W, strain sec22, stronger effect = lower value 0.996 | locus YLR330W, strain CHS5, stronger effect = lower value 1.01 | locus YLR342W, strain FKS1 (second series), stronger effect = lower value 1.07 | locus YLR371W, strain rom2, stronger effect = lower value 1 | locus YLR418C, strain cdc73, stronger effect = lower value 1.03 | locus YML016C, strain PPZ1, stronger effect = lower value 1 | locus YML032C, strain rad52, stronger effect = lower value 0.992 | locus YML124C, strain tub3, stronger effect = lower value 1 | locus YMR078C, strain ctf18, stronger effect = lower value 1 | locus YMR223W, strain ubp8, stronger effect = lower value 1.05 | locus YMR307W, strain GAS1, stronger effect = lower value 1.07 and 1.01 | locus YNL067W, strain RPL9B, stronger effect = lower value 1 | locus YNL128W, strain TEP1, stronger effect = lower value 1.01 | locus YNL153C, strain GIM3, stronger effect = lower value 1 | locus YNL175C, strain NOP13, stronger effect = lower value 1 | [6] 0.961 | locus YNL197C, strain WHI3, stronger effect = lower value 1 | locus YNL224C, strain SQS1, stronger effect = lower value 1 | locus YNL233W, strain BNI4, stronger effect = lower value 1.01 | locus YNL250W, strain rad50, stronger effect = lower value 1.03 | locus YNL271C, strain bni1, stronger effect = lower value 1.01 | locus YNL298W, strain CLA4, stronger effect = lower value 1.01 | locus YNL307C, strain MCK1, stronger effect = lower value 1.02 | locus YNR052C, strain pop2, stronger effect = lower value 1 | locus YOL012C, strain htz1 0.897 | locus YOL147C, strain pex11, stronger effect = lower value 1.01 | locus YOR061W, strain CKA2, stronger effect = lower value 1 | locus YOR069W, strain VPS5, stronger effect = lower value 1.01 | locus YOR083W, strain WHI5 (second series), stronger effect = lower value 1.01 | locus YOR136W, strain idh2, stronger effect = lower value 0.992 | locus YOR144C, strain elg1, stronger effect = lower value 1 | locus YOR184W, strain ser1, stronger effect = lower value 1 | [7] 0.957 | locus YOR316C, strain cot1, stronger effect = lower value 1 | locus YPL055C, strain LGE1, stronger effect = lower value 0.99 | locus YPL241C, strain CIN2, stronger effect = lower value 1.01 | [8] 0.958 | locus YPR119W, strain clb2, stronger effect = lower value 0.994 | locus YPR141C, strain kar3, stronger effect = lower value 1 | locus YPR163C, strain tif3, stronger effect = lower value 1.01 | locus YPR167C, strain met16, stronger effect = lower value 1 | strain wtn01, stronger effect = lower value 0.995

CCC(=O)NCC[C@@H]1CCc2ccc3c(c21)CCO3
active: locus YOR270C, strain vph1, stronger effect = lower value 0.771
inactive: locus YAL021C, strain ccr4, stronger effect = lower value 1.03 | locus YAL026C, strain drs2, stronger effect = lower value 1.01 | locus YAL030W, strain snc1, stronger effect = lower value 1.01 | locus YBL061C, strain skt5, stronger effect = lower value 1.02 | locus YBR009C, strain hhf1, stronger effect = lower value 0.987 | locus YBR023C, strain chs3, stronger effect = lower value 1.02 | locus YBR171W, strain sec66, stronger effect = lower value 1 | locus YBR231C, strain swc5, stronger effect = lower value 0.993 | locus YBR279W, strain paf1, stronger effect = lower value 1.02 | locus YCL011C, strain gbp2, stronger effect = lower value 1 | locus YCL016C, strain dcc1, stronger effect = lower value 1.04 | locus YCL061C, strain MRC1, stronger effect = lower value 0.988 | locus YCL069W, strain vba3, stronger effect = lower value 1 | locus YCR088W, strain abp1, stronger effect = lower value 1.01 | locus YDL005C, strain med2, stronger effect = lower value 0.995 | locus YDL040C, strain nat1, stronger effect = lower value 1 | locus YDR001C, strain nth1, stronger effect = lower value 1 | locus YDR069C, strain doa4, stronger effect = lower value 0.982 | locus YDR137W, strain rgp1, stronger effect = lower value 1.04 | locus YDR159W, strain sac3, stronger effect = lower value 0.924 | locus YDR195W, strain ref2 1.01 | locus YDR297W, strain sur2, stronger effect = lower value 0.989 | locus YDR334W, strain swr1, stronger effect = lower value 1 | locus YDR335W, strain msn5, stronger effect = lower value 0.998 | locus YDR392W, strain spt3, stronger effect = lower value 0.988 | locus YEL003W, strain gim4, stronger effect = lower value 0.972 | locus YEL037C, strain rad23, stronger effect = lower value 1.01 | locus YEL061C, strain CIN8 (second series), stronger effect = lower value 0.991 | locus YER015W, strain faa2, stronger effect = lower value 1 | locus YER016W, strain bim1, stronger effect = lower value 1.02 | locus YER111C, strain swi4, stronger effect = lower value 1.03 | locus YER155C, strain BEM2 (second series), stronger effect = lower value 1.06 | locus YFR010W, strain ubp6, stronger effect = lower value 0.953 | locus YGL167C, strain pmr1, stronger effect = lower value 1 | locus YGL173C, strain kem1, stronger effect = lower value 0.978 | locus YGL227W, strain vid30, stronger effect = lower value 1.01 | locus YGL240W, strain doc1, stronger effect = lower value 1.01 | locus YGL253W, strain hxk2, stronger effect = lower value 0.972 | locus YHR013C, strain ard1, stronger effect = lower value 1.02 | locus YHR027C, strain rpn1, stronger effect = lower value 0.998 | [1] 0.947 | [2] 0.953 | locus YHR142W, strain chs7, stronger effect = lower value 0.989 | locus YJL092W, strain hpr5, stronger effect = lower value 1.01 | locus YJL095W, strain BCK1 (second series), stronger effect = lower value 1.01 | [3] 0.981 | locus YJL115W, strain asf1, stronger effect = lower value 1.02 | locus YJL129C, strain trk1, stronger effect = lower value 1 | locus YJL154C, strain vps35, stronger effect = lower value 1.01 | locus YJL164C, strain tpk1, stronger effect = lower value 0.968 | locus YJL166W, strain qcr8, stronger effect = lower value 0.98 | locus YJL187C, strain SWE1, stronger effect = lower value 1.01 | [4] 0.936 | locus YKL160W, strain elf1, stronger effect = lower value 1.05 | locus YKR026C, strain gcn3, stronger effect = lower value 1.01 | locus YKR091W, strain srl3, stronger effect = lower value 1 | locus YLL001W, strain dnm1, stronger effect = lower value 0.952 | locus YLL026W, stronger effect = lower value 1 | locus YLL041C, strain sdh2, stronger effect = lower value 0.997 | locus YLR027C, strain aat2, stronger effect = lower value 0.999 | [5] 0.95 | locus YLR221C, strain rsa3, stronger effect = lower value 0.953 | locus YLR258W, strain gsy2, stronger effect = lower value 1.02 | locus YLR262C, strain YPT6 (second series), stronger effect = lower value 1.01 | locus YLR320W, strain mms22, stronger effect = lower value 0.975 | locus YLR342W, strain FKS1, stronger effect = lower value 1 | locus YLR357W, strain rsc2, stronger effect = lower value 1.02 | locus YLR370C, strain arc18, stronger effect = lower value 1 | locus YLR384C, strain iki3, stronger effect = lower value 1.01 | locus YML120C, strain ndi1, stronger effect = lower value 0.963 | locus YMR058W, strain fet3, stronger effect = lower value 1.01 | locus YMR125W, strain sto1, stronger effect = lower value 1 | locus YMR129W, stronger effect = lower value 0.985 | locus YMR205C, strain PFK2, stronger effect = lower value 1 | locus YMR231W, strain pep5, stronger effect = lower value 1 | locus YNL071W, strain lat1, stronger effect = lower value 1.01 | [6] 0.904 | locus YNL209W, strain ssb2, stronger effect = lower value 1.01 | locus YNL248C, strain rpa49, stronger effect = lower value 1.01 | locus YNL322C, strain KRE1 (second series), stronger effect = lower value 1.02 | locus YNR049C, strain mso1, stronger effect = lower value 1 | locus YOR001W, strain rrp6, stronger effect = lower value 0.929 | locus YOR070C, strain gyp1, stronger effect = lower value 1.02 | locus YOR080W, strain dia2, stronger effect = lower value 1.01 | locus YOR083W, strain WHI5, stronger effect = lower value 0.966 | locus YOR106W, strain vam3, stronger effect = lower value 1 | [7] 0.969 | locus YOR265W, strain rbl2, stronger effect = lower value 1 | locus YOR290C, strain snf2, stronger effect = lower value 1.01 | locus YPL051W, strain arl3, stronger effect = lower value 1.06 | locus YPL078C, strain atp4, stronger effect = lower value 1.03 | locus YPL106C, strain sse1, stronger effect = lower value 1.04 | locus YPL240C, strain hsp82, stronger effect = lower value 1.01 | [8] 0.942
